We go through 6 compounds from PubChem BioAssay (NCI).

Some test systems named below: NCI-H23 lung; NCI-H226 lung; NCI-H322M lung; HOP-62 NSCLC; NCI-H460 lung; HOP-92 NSCLC; NCI-H522 lung; 786-0 renal; COLO 205 colon; DU-145 prostate; K-562 leukemia; MALME-3M melanoma; MDA-MB-231 breast; RXF 393 renal; SF-268 CNS; SF-295 CNS; SF-539 CNS; UACC-257 melanoma; M14 melanoma.
Assay in all cases: NCI-60 one-dose screen, 48 h (100 = growth as untreated, 0 = no growth, -100 = all killed)
What all share (conditions): 10 µM unless noted

Compounds without any hit were thinned out: in the full panel of roughly 83,000, 20% have a hit.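 Method: cells in 96-well plates; compound added at one concentration; 48 h incubation; percent growth measured; values under 10 scored active.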 Values without a mark were called inactive. Calls of active or inactive are those of the source.

As to `CC(C)(C)c1ccc(S(=O)(=O)Oc2ccc(-c3sc4cc(OS(=O)(=O)c5ccc(C(C)(C)C)cc5)ccc4c3C(=O)c3ccc(OCCN4CCCCC4)cc3)cc2)cc1`, the growth with NCI-H23 lung is 93.3%; with NCI-H226 lung, 94.7%; in the test with NCI-H322M lung, 96.1%; with HOP-62 NSCLC, 90.8%; with NCI-H460 lung, 104%; with HOP-92 NSCLC, 84.4%. The growth with NCI-H522 lung was 72%; in the test with 786-0 renal, 89%; in the test on COLO 205 colon, 101%; with DU-145 prostate, 114%; with K-562 leukemia it was 103%; in the test on MALME-3M melanoma, 107%. In addition, the growth is 103% in the test on MDA-MB-231 breast; 103% with RXF 393 renal; 102% in the test with SF-268 CNS; 94.5% in the test on SF-295 CNS; 96.8% in the test with SF-539 CNS; 106% with UACC-257 melanoma. Also, the growth in the test with M14 melanoma was 99.2%.

`N#CC1=C(N)Oc2c(sc3c(F)cccc23)C1c1ccc([N+](=O)[O-])cc1` (centres undefined): the growth was -4.82% (active) with NCI-H23 lung; 3.23% (active) in the test with NCI-H226 lung; -24.2% (active) in the test with NCI-H322M lung; -33.4% (active) in the test on HOP-62 NSCLC; -26.8% (active) in the test on NCI-H460 lung; -47.5% (active) in the test with HOP-92 NSCLC. Also, the growth with NCI-H522 lung was -26.3% (active); in the test with 786-0 renal, -18.6% (active); in the test with COLO 205 colon, -41.7% (active); in the test on DU-145 prostate, 3.51% (active); in the test on K-562 leukemia it was 1.99% (active); in the test with MALME-3M melanoma, -24.3% (active). The growth in the test with MDA-MB-231 breast was -66.2% (active); with RXF 393 renal it was -57.3% (active); in the test with SF-268 CNS it was -23.1% (active); in the test on SF-295 CNS, -70.3% (active); with SF-539 CNS it was -79.2% (active); with UACC-257 melanoma, -17.2% (active). Further, the growth in the test with M14 melanoma was -50.9% (active).

On to `Cc1cc(=O)n(C(=S)Nc2ccc(Cl)cc2)c2cc(O)ccc12`, for which the growth is 85.6% with NCI-H23 lung; 80.5% with NCI-H226 lung; 97.7% in the test on NCI-H322M lung; 84.1% in the test with HOP-62 NSCLC; 110% in the test on NCI-H460 lung; 84.6% in the test with HOP-92 NSCLC. The growth in the test with NCI-H522 lung is 94.9%; in the test with 786-0 renal, 109%; in the test on COLO 205 colon it was 103%; in the test with DU-145 prostate it was 109%; with K-562 leukemia it was 113%; with MALME-3M melanoma it was 91.5%. The growth in the test on MDA-MB-231 breast is 92.4%; in the test with RXF 393 renal it was 99.7%; in the test on SF-268 CNS, 102%; in the test on SF-295 CNS, 99.8%; in the test on SF-539 CNS, 101%; with UACC-257 melanoma, 110%. Besides, the growth with M14 melanoma is 108%.

Consider `CN1C(=O)/C(=C/c2ccc(C(=O)Nc3ncc(Cc4cc(Cl)ccc4Cl)s3)cc2)SC1=S`, for which the growth in the test on NCI-H23 lung was 67.6%; in the test on NCI-H226 lung, 68.5%; with NCI-H322M lung, 76.7%; in the test on HOP-62 NSCLC, 72.4%; in the test with NCI-H460 lung it was 73.7%; with HOP-92 NSCLC, 50.2%. Moreover, the growth with NCI-H522 lung was 62.5%; with 786-0 renal it was 87.9%; with COLO 205 colon, 89.2%; in the test on DU-145 prostate, 73.7%; with K-562 leukemia, 54.7%; in the test on MALME-3M melanoma, 69.4%. Also, the growth with MDA-MB-231 breast is 75.7%; with RXF 393 renal, 60.1%; in the test with SF-268 CNS, 71%; with SF-295 CNS, 65.8%; in the test on SF-539 CNS, 79.8%; in the test on UACC-257 melanoma it was 91.8%. Also, in the test with M14 melanoma, the growth is 46.5%.

Regarding `C=C1C(=O)O[C@H]2[C@H]1CC/C(COC(=O)NCc1ccc(Cn3c(=O)sn(-c4ccccc4)c3=O)cc1)=C\CC[C@@]1(C)O[C@@H]21`, the growth in the test with NCI-H23 lung was 91.7%; in the test with NCI-H226 lung it was 55.1%; in the test on NCI-H322M lung, 92.7%; with HOP-62 NSCLC, 126%; with NCI-H460 lung, 81.3%; in the test with HOP-92 NSCLC it was 10.3%. Also, the growth in the test with NCI-H522 lung was -70.6% (active); in the test with 786-0 renal, 39.7%; with COLO 205 colon it was 3.5% (active); with DU-145 prostate it was 23.3%; in the test with K-562 leukemia, 1.19% (active); with MALME-3M melanoma, -9.16% (active). For the same compound, the growth in the test with MDA-MB-231 breast is 47.2%; with RXF 393 renal it was 6.99% (active); in the test on SF-268 CNS, 46.6%; in the test on SF-295 CNS, 108%; in the test on SF-539 CNS, 29%; in the test with UACC-257 melanoma it was 68.3%. In the test on M14 melanoma, the growth is 14.4%.

Regarding `CCOC(=O)c1nnn(Cc2cc(=O)oc3ccc(O)cc23)c1C`, the growth with NCI-H23 lung was 101%; in the test on NCI-H226 lung, 99.6%; in the test on NCI-H322M lung, 105%; in the test on HOP-62 NSCLC it was 102%; with NCI-H460 lung it was 99.3%; with HOP-92 NSCLC, 103%. For the same compound, the growth with NCI-H522 lung was 97.1%; in the test with 786-0 renal, 103%; in the test with COLO 205 colon it was 105%; in the test with DU-145 prostate it was 115%; with K-562 leukemia, 103%; with MALME-3M melanoma, 103%. Moreover, the growth in the test on MDA-MB-231 breast was 105%; with RXF 393 renal, 113%; with SF-268 CNS, 108%; in the test on SF-295 CNS, 97.7%; with SF-539 CNS, 102%; in the test on UACC-257 melanoma, 105%. Also, the growth in the test on M14 melanoma is 100%.
